Of roughly 8,800 targets only a part is listed; those with a hit were picked by preference. About 0.5% of all pairs of compound and target were hits.
Columns and labels:
Assay in all cases: log2 fold change, soluble protein after heating vs DMSO (PISA); higher = thermal stabilisation; K562 lysate, 10 uM; active = over 0.2 and 3.5 SD of the protein, either way, in both replicates (recomputed)
ibrutinib = compound: C=CC(=O)N1CCC[C@@H](n2nc(-c3ccc(Oc4ccccc4)cc3)c3c(N)ncnc32)C1 [ibrutinib]
Method in brief: (§1)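 Log-two fold change in thermal stability relative to solvent controls is reported from duplicates. For each sample, crude K562 extract from dounce-homogenised pellets in PBS pH 7.4 with 1 mM MgCl2, at 1 mg/mL protein, was treated with 10 μM compound for 30 min. Aliquots heated for 3 min across 48°C-58°C were pooled, brought to 0.5% NP-40 at 4°C and cleared at 21,000xg for 90 min. The supernatant was quantified by TMTpro 16plex LC-MS/MS with channel sums equalised.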

[1] = compound: CC(=O)c1cnc2ccc(-c3cc(Cl)c(O)c(Cl)c3)nc2c1N[C@H]1CC[C@H](CN(C)C)CC1
Method in brief: as §1

ralimetinib = compound: CC(C)(C)Cn1c(N)nc2ccc(-c3[nH]c(C(C)(C)C)nc3-c3ccc(F)cc3)nc21 [ralimetinib]
Method in brief: as §1

[2] = compound: CC(C)(O)CC(=O)NCCn1ccc2ncnc(Nc3ccc(Oc4cccc(C(F)(F)F)c4)c(Cl)c3)c21
Method in brief: as §1

[3] = compound: CC(C)C1=C2N=C(C=C(N2N=C1)NCC3=CC=CC=C3)NCCCCCCN
Method in brief: as §1

[4] = compound: CC1=C(C(CC(=O)N1)C2=CC=C(C=C2)C(F)(F)F)C(=O)NC3=C(C=C4C(=C3)C=NN4)F
Method in brief: as §1

[5] = compound: CC1=C(C2=C(C=C1)C(=O)C3=CC=CC=C3N2CCCN)C
Method in brief: as §1

[6] = compound: CC1=C(C=C(C=C1)NC(=O)C2=CC(=CC=C2)N(C)C)NC(=O)C3=CC=C(C=C3)O
Method in brief: as §1

[7] = compound: CC1=CC=C(C=C1)SC2=C3C=C(SC3=CN=C2)C(=O)N
Method in brief: as §1

[8] = compound: CC1=C(C=C(C=C1)NC(=O)C2=CC(=CC=C2)C(C)(C)C#N)NC3=CC4=C(C=C3)N=CN(C4=O)C
Method in brief: as §1

Measured: log2 fold change

PPP2R3C (UniProt Q969Q6)
UniProt Q969Q6, sequence (Q969Q6 whole entry, looked up): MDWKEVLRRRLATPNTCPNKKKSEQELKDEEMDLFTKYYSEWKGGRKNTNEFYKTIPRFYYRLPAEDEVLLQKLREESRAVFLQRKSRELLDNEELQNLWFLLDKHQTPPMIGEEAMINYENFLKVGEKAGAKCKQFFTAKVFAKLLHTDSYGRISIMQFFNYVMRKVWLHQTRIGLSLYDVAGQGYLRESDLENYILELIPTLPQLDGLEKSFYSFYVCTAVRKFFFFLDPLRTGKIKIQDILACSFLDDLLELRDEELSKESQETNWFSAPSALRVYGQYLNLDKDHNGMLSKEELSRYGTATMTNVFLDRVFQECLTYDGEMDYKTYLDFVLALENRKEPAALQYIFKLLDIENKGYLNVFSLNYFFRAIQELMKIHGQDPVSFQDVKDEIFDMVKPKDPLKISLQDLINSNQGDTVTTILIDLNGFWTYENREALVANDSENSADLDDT
inactive: ibrutinib 0.108 | [1] 0.089 | ralimetinib 0.109 | [2] 0.036 | [3] -0.088 | [4] 0.021 | [5] -0.02 | [6] 0.048 | [7] 0.196

PMS2 (UniProt P54278)
inactive: ibrutinib 0.027 | [1] 0.032 | ralimetinib 0.046 | [2] -0.047 | [3] 0.069 | [4] -0.038 | [5] -0.049 | [8] -0.019 | [6] -0.004 | [7] 0.002

PIK3CB (UniProt P42338)
UniProt P42338, sequence (P42338 whole entry, looked up): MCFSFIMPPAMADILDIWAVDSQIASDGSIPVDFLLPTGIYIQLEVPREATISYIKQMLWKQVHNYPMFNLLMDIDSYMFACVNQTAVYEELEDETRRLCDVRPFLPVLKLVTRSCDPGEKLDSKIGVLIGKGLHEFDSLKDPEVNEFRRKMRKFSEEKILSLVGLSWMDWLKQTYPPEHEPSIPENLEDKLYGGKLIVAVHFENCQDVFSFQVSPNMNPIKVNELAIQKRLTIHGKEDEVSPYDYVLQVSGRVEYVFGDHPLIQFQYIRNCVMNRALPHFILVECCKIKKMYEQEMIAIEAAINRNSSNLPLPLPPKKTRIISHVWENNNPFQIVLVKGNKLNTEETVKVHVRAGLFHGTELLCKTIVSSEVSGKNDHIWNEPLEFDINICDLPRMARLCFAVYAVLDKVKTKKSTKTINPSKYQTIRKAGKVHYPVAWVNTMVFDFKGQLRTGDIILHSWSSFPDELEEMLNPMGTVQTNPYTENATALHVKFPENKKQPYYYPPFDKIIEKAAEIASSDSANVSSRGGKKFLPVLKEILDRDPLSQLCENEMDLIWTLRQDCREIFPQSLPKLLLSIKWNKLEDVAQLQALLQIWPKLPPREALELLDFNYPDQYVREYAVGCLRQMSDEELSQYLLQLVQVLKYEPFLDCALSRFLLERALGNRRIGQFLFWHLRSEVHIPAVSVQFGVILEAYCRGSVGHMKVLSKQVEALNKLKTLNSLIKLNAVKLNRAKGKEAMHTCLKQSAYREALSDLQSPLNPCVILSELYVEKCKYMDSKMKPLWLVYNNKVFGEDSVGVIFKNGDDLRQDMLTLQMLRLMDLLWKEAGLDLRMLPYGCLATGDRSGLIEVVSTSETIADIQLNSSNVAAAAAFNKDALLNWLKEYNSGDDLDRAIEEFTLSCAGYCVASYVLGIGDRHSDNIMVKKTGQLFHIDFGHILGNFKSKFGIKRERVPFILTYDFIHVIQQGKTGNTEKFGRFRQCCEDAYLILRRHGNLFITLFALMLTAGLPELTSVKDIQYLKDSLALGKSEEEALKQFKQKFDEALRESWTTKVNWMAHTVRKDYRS
inactive: ibrutinib -0.009 | [1] 0.388 | ralimetinib -0.011 | [2] -0.005 | [3] -0.076 | [4] -0.003 | [5] 0.035 | [8] -0.012 | [6] 0.056 | [7] 0.018

PELO (UniProt Q9BRX2)
inactive: ibrutinib 0.034 | [1] -0.004 | ralimetinib 0.04 | [2] -0.035 | [3] 0.005 | [4] -0.02 | [5] -0.012 | [8] -0.005 | [6] 0.001 | [7] 0.002

PPP2R5C isoform 5 (UniProt Q13362)
inactive: ibrutinib -0.002 | [1] 0.012 | ralimetinib -0.021 | [2] -0.036 | [3] -0.037 | [4] -0.038 | [5] 0.02 | [8] 0.002 | [6] 0.014 | [7] 0.037

PGRMC1 (UniProt O00264)
UniProt O00264, sequence (O00264 whole entry, looked up): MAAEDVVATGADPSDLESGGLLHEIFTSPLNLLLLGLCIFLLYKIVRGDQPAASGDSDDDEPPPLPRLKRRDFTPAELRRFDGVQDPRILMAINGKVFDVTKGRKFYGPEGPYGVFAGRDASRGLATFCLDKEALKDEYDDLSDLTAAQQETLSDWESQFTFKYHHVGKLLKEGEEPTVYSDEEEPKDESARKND
inactive: ibrutinib 0.057 | [1] 0.013 | ralimetinib 0.008 | [2] -0.01 | [3] -0.035 | [4] 0.004 | [5] 0.022 | [8] -0.066 | [6] -0.007 | [7] -0.005

PUF60 isoform 2 (UniProt Q9UHX1)
inactive: ibrutinib 0.153 | [1] -0.049 | ralimetinib 0.045 | [2] 0.004 | [3] -0.174 | [4] -0.021 | [8] 0.032 | [6] -0.036 | [7] 0.013

PRKCSH isoform 2 (UniProt P14314)
inactive: ibrutinib -0.125 | [1] 0.069 | ralimetinib 0.012 | [2] -0.142 | [3] -0.004 | [4] 0.04 | [5] -0.017 | [8] 0.131 | [6] 0.132 | [7] -0.045

POLR2M (UniProt Q6EEV4)
UniProt Q6EEV4, sequence (Q6EEV4 whole entry, looked up): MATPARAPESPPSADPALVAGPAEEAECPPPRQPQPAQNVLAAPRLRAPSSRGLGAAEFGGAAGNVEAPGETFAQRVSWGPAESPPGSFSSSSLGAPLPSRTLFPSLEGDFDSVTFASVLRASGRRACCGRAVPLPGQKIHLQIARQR
inactive: ibrutinib 0.005 | [1] -0.07 | [3] -0.109 | [5] 0.007 | [8] 0.157 | [7] 0.078

PPP2R5C isoform 2 (UniProt Q13362)
inactive: ibrutinib -0.145 | ralimetinib -0.016 | [2] -0.02 | [3] 0.02 | [4] -0.012 | [5] 0 | [8] -0.155 | [6] 0.08

PHF14 (UniProt O94880)
active: [4] 0.454
inactive: ibrutinib -0.014 | [1] 0.03 | ralimetinib -0.024 | [2] -0.055 | [5] -0.003 | [6] -0.042 | [7] -0.128

PREP (UniProt H0Y5Y0)
inactive: [1] -0.051 | [7] 0.029

PRG4 (UniProt Q92954)
inactive: ibrutinib 0.267 | [1] -0.002 | ralimetinib 0.037 | [2] -0.109 | [4] -0.091 | [5] -0.029 | [8] -0.027 | [6] 0.035 | [7] 0.034

PFN1 (UniProt I3L3D5)
inactive: ibrutinib -0.045 | [1] -0.053 | ralimetinib 0.045 | [2] -0.033 | [4] -0.013 | [6] 0 | [7] 0.031

PMS1 (UniProt P54277)
inactive: ibrutinib 0 | ralimetinib -0.015 | [2] -0.021 | [3] 0.025 | [4] -0.052 | [5] 0.022 | [8] -0.02 | [6] 0.009

PPT2, A0A140T9Y1
inactive: [4] -0.142

PRIMPOL (UniProt Q96LW4)
inactive: ibrutinib 0.062 | ralimetinib 0.055 | [2] -0.027 | [3] 0.048 | [4] -0.055 | [5] -0.034 | [8] 0.078 | [6] 0.049

PCBP2 (UniProt F8W0G4)
inactive: ibrutinib -0.27 | ralimetinib -0.061 | [2] -0.282 | [3] -0.175 | [4] -0.045 | [5] -0.083 | [6] 0.049

PFKFB4 (UniProt Q16877)
UniProt Q16877, sequence (Q16877 whole entry, looked up): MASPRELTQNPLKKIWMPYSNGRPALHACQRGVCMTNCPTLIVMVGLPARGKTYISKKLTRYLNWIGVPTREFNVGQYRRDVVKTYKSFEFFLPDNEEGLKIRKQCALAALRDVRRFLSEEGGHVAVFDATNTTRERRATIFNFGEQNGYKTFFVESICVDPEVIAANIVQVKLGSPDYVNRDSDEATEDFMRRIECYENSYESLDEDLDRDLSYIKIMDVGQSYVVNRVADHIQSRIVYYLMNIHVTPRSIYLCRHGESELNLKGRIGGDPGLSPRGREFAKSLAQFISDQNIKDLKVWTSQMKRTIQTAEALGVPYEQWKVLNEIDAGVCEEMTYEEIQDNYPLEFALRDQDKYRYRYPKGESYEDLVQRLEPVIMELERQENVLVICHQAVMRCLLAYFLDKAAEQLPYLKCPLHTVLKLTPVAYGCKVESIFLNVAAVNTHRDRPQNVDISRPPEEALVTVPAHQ
inactive: ibrutinib 0.022 | [1] -0.005 | ralimetinib 0.1 | [2] -0.032 | [3] -0.004 | [5] -0.008 | [8] -0.003 | [6] 0.093 | [7] 0.011

PHKG1 isoform 2 (UniProt Q16816)
inactive: [1] 0.595 | ralimetinib 0.02 | [2] -0.016 | [3] -0.003 | [4] -0.117 | [5] -0.196 | [8] 0.017 | [6] -0.02 | [7] -0.086

PFN3 (UniProt P60673)
inactive: [1] 0.042 | [4] -0.02 | [8] -0.03 | [7] -0.02

PHOSPHO2 (UniProt C9JD35)
inactive: [8] 0.09

PPP2CA (UniProt E7ESG8)
inactive: [4] 0.239

PDIA4, A0A499FI48
inactive: [5] -0.017 | [8] -0.066

PIM1 isoform 2 (UniProt P11309)
inactive: ibrutinib -0.138 | ralimetinib 0.042 | [2] 0.122 | [3] -0.038 | [4] -0.014 | [5] 0.054 | [8] 0.01 | [6] 0.054

POM121C (UniProt A8CG34)
inactive: ibrutinib -0.167 | [1] 0.008 | ralimetinib -0.127 | [2] 0.016 | [3] 0.028 | [6] -0.028 | [7] 0.034

PHGDH, A0A286YFE1
inactive: ibrutinib 0.032 | [1] 0.084 | [5] -0.458 | [7] 0.107

PRRG1 (UniProt O14668)
UniProt O14668, sequence (O14668 whole entry, looked up): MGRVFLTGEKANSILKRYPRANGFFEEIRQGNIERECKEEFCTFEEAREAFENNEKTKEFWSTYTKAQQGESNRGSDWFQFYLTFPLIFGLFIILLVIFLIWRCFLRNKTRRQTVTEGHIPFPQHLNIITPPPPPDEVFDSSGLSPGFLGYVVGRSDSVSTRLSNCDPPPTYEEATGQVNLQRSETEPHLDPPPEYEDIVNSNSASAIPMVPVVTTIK
inactive: ralimetinib 0.081 | [2] 0.072 | [6] -0.033

PIAS2 (UniProt O75928)
inactive: ralimetinib 0.019 | [2] 0.006 | [3] -0.017 | [4] 0.039 | [5] 0.052 | [8] -0.001 | [6] -0.002

PPIC (UniProt P45877)
inactive: ibrutinib 0.278 | ralimetinib -0.17 | [2] 0.057 | [3] -0.021 | [4] -0.139 | [5] 0.138 | [8] 0.102 | [6] 0.05

NA (UniProt Q4G0T1)
UniProt Q4G0T1, sequence (Q4G0T1 whole entry, looked up): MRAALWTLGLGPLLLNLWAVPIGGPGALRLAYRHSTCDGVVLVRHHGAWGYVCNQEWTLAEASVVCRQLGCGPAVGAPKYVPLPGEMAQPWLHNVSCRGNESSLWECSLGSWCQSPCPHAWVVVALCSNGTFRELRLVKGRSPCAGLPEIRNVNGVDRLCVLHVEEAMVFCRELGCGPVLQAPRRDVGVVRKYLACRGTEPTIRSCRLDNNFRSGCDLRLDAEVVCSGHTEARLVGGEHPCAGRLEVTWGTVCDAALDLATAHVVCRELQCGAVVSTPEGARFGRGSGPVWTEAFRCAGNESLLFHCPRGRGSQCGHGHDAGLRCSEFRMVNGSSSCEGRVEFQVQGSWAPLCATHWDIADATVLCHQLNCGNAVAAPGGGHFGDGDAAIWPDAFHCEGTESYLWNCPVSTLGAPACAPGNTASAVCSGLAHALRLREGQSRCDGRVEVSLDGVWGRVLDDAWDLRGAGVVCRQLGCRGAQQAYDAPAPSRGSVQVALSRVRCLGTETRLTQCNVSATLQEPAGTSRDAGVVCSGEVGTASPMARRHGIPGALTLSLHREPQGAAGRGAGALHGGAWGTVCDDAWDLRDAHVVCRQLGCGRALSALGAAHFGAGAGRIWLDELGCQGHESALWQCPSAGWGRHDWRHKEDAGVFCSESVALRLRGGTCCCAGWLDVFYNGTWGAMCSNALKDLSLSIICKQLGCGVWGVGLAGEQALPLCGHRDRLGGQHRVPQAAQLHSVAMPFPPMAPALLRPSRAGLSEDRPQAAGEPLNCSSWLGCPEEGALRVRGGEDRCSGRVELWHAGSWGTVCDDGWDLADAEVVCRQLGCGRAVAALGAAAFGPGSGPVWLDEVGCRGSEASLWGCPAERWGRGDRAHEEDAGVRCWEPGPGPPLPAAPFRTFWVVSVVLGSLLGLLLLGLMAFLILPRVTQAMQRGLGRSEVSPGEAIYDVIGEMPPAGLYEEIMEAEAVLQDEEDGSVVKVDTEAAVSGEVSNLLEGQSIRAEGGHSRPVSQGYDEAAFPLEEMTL
inactive: ralimetinib 0.016 | [2] -0.096 | [3] -0.119 | [5] -0.061 | [8] -0.158 | [6] -0.151

PTK2 isoform 2 (UniProt Q05397)
inactive: ibrutinib 0.173 | [1] -0.047 | [3] -0.002 | [5] -0.138 | [7] -0.053

PLXND1 (UniProt Q9Y4D7)
inactive: ibrutinib 0.138 | ralimetinib -0.081 | [2] -0.07 | [3] 0.046 | [4] -0.023 | [5] 0.112 | [8] -0.033 | [6] 0.218

PPP2R5B (UniProt Q15173)
inactive: ibrutinib 0.042 | [1] 0.033 | ralimetinib 0 | [2] -0.046 | [3] -0.055 | [5] 0.009 | [8] 0.026 | [6] 0.08 | [7] -0.053

PRR4 (UniProt Q16378)
inactive: [1] -0.009 | ralimetinib -0.188 | [2] 0.305 | [3] 1.86 | [4] 1.73 | [6] 0.1 | [7] -0.23

PPP1R14C (UniProt Q8TAE6)
inactive: ibrutinib 0.067 | [1] 0.007 | ralimetinib 0.057 | [2] 0.042 | [4] -0.028 | [5] -0.097 | [6] -0.123 | [7] 0.068

PNPLA4 (UniProt P41247)
inactive: ralimetinib 0.14 | [2] -0.099 | [5] -0.116 | [8] -0.052 | [6] 0.046

POLR2F (UniProt U3KPV3)
inactive: [5] 0.223

PCBP2 (UniProt F8VRH0)
inactive: [1] -0.014 | ralimetinib 0.087 | [2] -0.033 | [3] 0.051 | [4] 0.129 | [8] 0.017 | [6] 0.012 | [7] 0.027

PHC1 (UniProt P78364)
UniProt P78364, sequence (P78364 whole entry, looked up): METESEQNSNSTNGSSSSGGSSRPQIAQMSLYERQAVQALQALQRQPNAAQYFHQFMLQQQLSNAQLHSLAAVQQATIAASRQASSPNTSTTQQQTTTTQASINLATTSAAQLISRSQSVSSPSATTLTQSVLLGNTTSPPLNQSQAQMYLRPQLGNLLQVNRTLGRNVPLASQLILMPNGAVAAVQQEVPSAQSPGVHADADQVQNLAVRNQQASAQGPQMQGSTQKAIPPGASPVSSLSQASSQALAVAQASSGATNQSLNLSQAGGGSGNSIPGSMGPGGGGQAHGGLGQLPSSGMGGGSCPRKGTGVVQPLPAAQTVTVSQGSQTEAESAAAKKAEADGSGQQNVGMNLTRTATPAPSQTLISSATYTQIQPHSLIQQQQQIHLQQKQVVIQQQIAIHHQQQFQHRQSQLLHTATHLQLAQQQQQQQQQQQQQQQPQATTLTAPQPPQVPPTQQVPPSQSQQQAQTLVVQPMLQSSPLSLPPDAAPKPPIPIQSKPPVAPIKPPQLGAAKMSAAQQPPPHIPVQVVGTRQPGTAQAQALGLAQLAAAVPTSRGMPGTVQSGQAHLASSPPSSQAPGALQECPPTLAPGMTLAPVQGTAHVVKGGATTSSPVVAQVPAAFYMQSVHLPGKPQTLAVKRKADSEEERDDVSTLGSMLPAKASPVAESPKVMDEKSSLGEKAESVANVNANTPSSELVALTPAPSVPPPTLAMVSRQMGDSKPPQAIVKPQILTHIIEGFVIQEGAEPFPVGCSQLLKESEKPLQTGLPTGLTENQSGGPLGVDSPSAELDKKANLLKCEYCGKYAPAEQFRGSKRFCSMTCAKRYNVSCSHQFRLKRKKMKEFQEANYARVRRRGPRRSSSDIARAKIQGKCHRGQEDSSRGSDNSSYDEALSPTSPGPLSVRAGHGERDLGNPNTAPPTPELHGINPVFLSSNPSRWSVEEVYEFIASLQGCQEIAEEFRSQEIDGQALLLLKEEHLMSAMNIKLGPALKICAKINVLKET
active: [8] 0.443
inactive: ibrutinib 0.027 | [4] 0.044 | [5] -0.117

PPME1 (UniProt Q9Y570)
UniProt Q9Y570, sequence (Q9Y570 whole entry, looked up): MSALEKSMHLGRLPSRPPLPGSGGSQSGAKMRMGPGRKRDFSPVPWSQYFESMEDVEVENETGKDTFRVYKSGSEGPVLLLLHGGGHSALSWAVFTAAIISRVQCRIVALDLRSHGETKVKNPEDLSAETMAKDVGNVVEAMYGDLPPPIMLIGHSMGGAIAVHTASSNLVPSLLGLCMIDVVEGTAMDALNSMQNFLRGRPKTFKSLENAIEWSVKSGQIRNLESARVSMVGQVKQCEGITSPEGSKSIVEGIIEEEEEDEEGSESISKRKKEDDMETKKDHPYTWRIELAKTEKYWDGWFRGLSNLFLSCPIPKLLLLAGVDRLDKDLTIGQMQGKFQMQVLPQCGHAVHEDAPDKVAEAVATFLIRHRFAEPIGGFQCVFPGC
inactive: ibrutinib -0.038 | [1] -0.072 | [3] -0.238 | [5] -0.018 | [7] -0.077

PPP1R12B isoform 6 (UniProt O60237)
inactive: ibrutinib 0.019 | [1] -0.112 | ralimetinib 0.01 | [2] -0.251 | [3] 0.095 | [5] 0.106 | [8] 0.142 | [6] -0.012 | [7] -0.194

PCLAF (UniProt Q15004)
inactive: ibrutinib 0.025 | ralimetinib 0.035 | [2] -0.014 | [3] -0.011 | [4] 0.003 | [5] -0.041 | [8] 0.034 | [6] -0.005

From the supplement of paper PMC10849652
